Laboratory results published in PubChem BioAssay AID641 (Vanderbilt High Throughput Screening Facility, 2007).
In all, about 58,000 compounds went through this assay and about 3,400 (5.9%) were called active. The sample holds actives, similar compounds and a random draw of the others, so the mix is not that of the screen.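 The calls were made as follows: active = luminescence count or its row- and column-corrected plate score outside the 99.7% band of the plate's sample wells, on either side; inactive = the rest.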

Molecular target: D(1A) dopamine receptor (Homo sapiens) (UniProt P21728)
Sequence (P21728 whole entry, looked up): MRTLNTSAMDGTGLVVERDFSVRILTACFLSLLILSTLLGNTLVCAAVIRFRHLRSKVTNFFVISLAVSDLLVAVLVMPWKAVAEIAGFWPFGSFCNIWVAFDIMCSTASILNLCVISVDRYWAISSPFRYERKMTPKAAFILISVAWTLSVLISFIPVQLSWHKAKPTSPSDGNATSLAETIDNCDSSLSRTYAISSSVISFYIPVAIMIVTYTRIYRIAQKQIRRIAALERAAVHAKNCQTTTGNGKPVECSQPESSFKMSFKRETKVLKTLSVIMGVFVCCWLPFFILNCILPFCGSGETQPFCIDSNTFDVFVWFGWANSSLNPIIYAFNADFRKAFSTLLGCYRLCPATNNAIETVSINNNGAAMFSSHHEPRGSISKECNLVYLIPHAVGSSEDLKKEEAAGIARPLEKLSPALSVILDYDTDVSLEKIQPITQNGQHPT
Assay: D1 CRE-luciferase signal change, two-sided – cell-based, HEK293 D1, dopamine EC30, D1 allosteric modulator project, primary screen (AID 641)
Settings: dopamine EC30 potentiation, at 10 µM, actives deviate in either direction

B-score, inactive:
O=C1CC(N2CCN(C(c3ccccc3)c3ccccc3)CC2)C(=O)N1 (stereo not given) -0.246, Nc1nnc(C2CCCC2)s1 -1.25, Cc1cccc(-n2ncc3c(N4CCc5ccccc54)ncnc32)c1 -0.748, Cn1c(Cc2csc(N)n2)nnc1SC/C=C/c1ccccc1 0.477, CCC(=O)N1c2ccc(S(=O)(=O)CCC(=O)N3CCN(c4ccccc4)CC3)cc2CC1C (stereo not given) 0.966, Cn1nc(-c2ccc(Cl)cc2)c2cc(C(=O)NCc3ccco3)sc21 -0.605, CCc1ccc(-c2nnn(Cc3nn[nH]n3)n2)cc1 -0.837, COc1ccc(OC)c(-n2cc3c(=O)n(C)c(=O)n(C)c3c2)c1 1.9, O=C(Nc1nc(-c2ccncc2)cs1)C1COc2ccccc2O1 (stereo not given) 1.39, CCSc1nc2c(c(=O)[nH]1)C(c1cccnc1)C(C(=O)OC(C)C)=C(C)N2 (stereo not given) 0.843, COc1ccc(C(=O)n2nc(-c3ccc(Cl)cc3)nc2N)cc1OC 1.72, COc1ccccc1Nc1nc(N)nc(CN(C)C2CCCCC2)n1 -0.094, O=[n+]1c2c(n([O-])c3cc(Br)ccc31)CCC2 -0.651, CCOCC(=O)NCc1ccc2c(c1)cc(C)n2C 0.132, CCCCn1c(SCC(=O)NCCc2ccc(OC)c(OC)c2)nc2c1c(=O)n(C)c(=O)n2C 0.0783, O=C(CN1CCN(CC(=O)Nc2ccc3c(c2)OCO3)CC1)Nc1ccc(F)cc1 -0.0409, O=C(CSc1nnnn1C1CCCC1)Nc1ccc2c(c1)OCCO2 -0.309, CCc1ccc(N(CC)c2ncnc3nc[nH]c23)cc1 -4, O=C(CSc1ncccn1)NCCc1ccccc1 0.879, CC1(C)CC(=O)C(C=NCCC2=CCCCC2)=C(O)C1 1.52, Cc1cc(/C=N/n2cnnc2)c(C)n1-c1ccc2ncccc2c1 -0.264, Cc1ccc(S(=O)(=O)Nc2ccccc2CNc2c(C)n(C)n(-c3ccccc3)c2=O)cc1 1.04, COc1ccc(NC(=O)c2cccc(NC(=O)c3ccco3)c2)c(OC)c1 -0.0282, COc1ccc(CCNC(=O)CCCCn2c(=O)[nH]c3ccccc3c2=O)cc1OC 0.358, Cc1ccc(S(=O)(=O)C(C#N)c2nc3ccccc3nc2N2CCCC2)cc1C (stereo not given) 0.792, COCCn1nnnc1CN1CCC(NC(=O)Nc2cccc(OC)c2)CC1 -0.857, N#Cc1nc(COc2ccc(-c3ccccc3)cc2)oc1NCc1cccnc1 -1.5, c1ccc(-c2[nH]ncc2-c2nc3ccccc3[nH]2)cc1 0.738, CCn1ncc(C2=NOC(C(=O)N3CCN(c4ccccc4)CC3)C2)c1C (stereo not given) -0.447, CCOC(=O)C1CCCN(C(=O)CN(c2ccc(OC)cc2)S(=O)(=O)c2c(C)noc2C)C1 (stereo not given) 0.03, Nc1nc2n(n1)C(c1ccco1)CC(c1ccc(Cl)c(Cl)c1)N2 (stereo not given) 0.226, Cn1c(SCC(=O)N2CCOCC2)nnc1-c1ccc(NC(=O)c2ccccc2F)cc1 -0.459, C/C(=C\C(=O)c1cccnc1)Nc1ccc(C)c(C)c1 0.381, COc1ccc2[nH]c(=O)c(CN(CC3CCCO3)C(=O)Nc3ccccc3)cc2c1 (stereo not given) -0.175, COc1cc(-n2c(C)nc3cc(C(=O)NCc4ccco4)ccc32)cc(OC)c1OC 0.213, CCOc1ccc(C(=O)N(Cc2ccc(N(C)C)cc2)C2CCS(=O)(=O)C2)cc1 (stereo not given) 0.116, O=C(CCSc1ccccc1)NCCSc1ccccn1 0.117, CCn1c2c(c3ccc(OC)cc31)CCCC2=O 0.923, Cc1ccc(-c2csc3nnc(SCC(=O)NCc4ccco4)n23)cc1 1.29, Cc1ccc(-n2ncc3c(=O)[nH]cnc32)c(C)c1 -0.523, CCOc1ccc2[nH]c(=O)c(CN(Cc3nnnn3Cc3ccccc3)CC3CCCO3)cc2c1 (stereo not given) -0.307, CCN1C(=O)CS/C1=N\c1nccs1 0.211, O=C(O)c1ccc(-n2cccc2)cc1O -0.446, C=CCSc1nc2ccccc2[nH]1 -0.468, CN1c2ccccc2-c2nc3ccccc3n2C1c1ccco1 (stereo not given) -2.57, Cc1ccc(-c2nc(COC(=O)c3c(C)noc3C)cs2)cc1 -0.259, Cn1c(=NC(=O)C2CC2)sc2cc(F)cc(F)c21 1.19, Cc1nc(SC(C)C)[nH]c(=O)c1Cc1ccccc1 0.348, Cc1ccc(S(=O)(=O)NCc2nc3ccccc3c(=O)n2N)cc1 -0.0901, Cc1ccc(C(CC(=O)O)Nc2nc(N3CCCCC3)nc(N3CCCCC3)n2)cc1 (stereo not given) -0.363, CCCC(C(=O)N1CCOCC1)N1C(=O)C2C3C=CC(C3)C2C1=O (stereo not given) -0.388, COC(=O)Cc1cc(=O)n(-c2nc3ccccc3s2)[nH]1 0.0542, Cc1ccc(-n2ncc3c2ncn2nc(-c4ccco4)nc32)c(C)c1 0.753, CCOC(=O)c1ccn(-c2nc(-c3ccco3)cc(C(F)(F)F)n2)n1 -0.161, Cn1nnnc1SCC(=O)N1CCN(Cc2ccccc2)CC1 0.031, CCC1CCCCN1C(=O)Nc1cccc(NC(=O)N2CCCCC2CC)c1 (stereo not given) 0.11, CN(CCCC(=O)Nc1nccs1)S(=O)(=O)c1ccc(Cl)cc1 0.49, Cc1cc(/C=N/n2cnnc2)c(C)n1-c1cccc(C(=O)O)c1 -0.0541, CCc1ccccc1N(CC(=O)NCCSCc1ccco1)S(C)(=O)=O 0.0216, Cc1cc(Cl)c(S(=O)(=O)NCc2cccnc2)cc1OCC(N)=O 0.213, CCOc1ccccc1C1CC(c2ccc(Cl)cc2)Nc2nc(N)nn21 (stereo not given) 1.36, CCn1cc(C(=O)NCc2ccc3c(c2)OCO3)c2cc(OC)c(OC)cc2c1=O 0.436, O=C(CN1CCOCC1)Nc1c2c(nc3c1CCC3)CCC2 2.06, CC(C)(C)NC(=O)c1cc(NC(=O)c2ccco2)cc(NC(=O)c2ccco2)c1 -0.752, O=C(C1CCCO1)N(Cc1ccccc1)c1ccccc1 (stereo not given) 0.947, O=C(CN1C(=O)CSc2ncccc21)N1CCOCC1 -0.0289, CCOc1ccc2[nH]c(=O)c(CN(Cc3nnnn3CCc3ccccc3)CC3CCCO3)cc2c1 (stereo not given) 1.9, CCc1nnc(NC(=O)c2cccs2)s1 -1.13, CC(NC(=O)CN1CCN(Cc2ccc(Cl)cc2)C1=O)c1ccc2c(c1)OCCO2 (stereo not given) -0.383, N#CCCN1CCN(S(=O)(=O)c2ccc(S(=O)(=O)N3CCCC3)cc2)CC1 0.478, COc1cc(N=Cc2c(O)[nH]c3ccccc23)cc(OC)c1OC -1.15, COc1ccc(C2CC(c3ccc(C)cc3)Nc3ncnn32)cc1 (stereo not given) 0.317, CCc1nc(C)cn1S(=O)(=O)c1cc(OC)c(C)cc1C -0.851, CNC(=O)CSc1nnc(CCc2ccccc2)n1-c1ccccc1 0.762, CN1CCN(Cc2c(O)ccc3c2oc(=O)c2ccccc23)CC1 -0.323, Cc1c(C(=O)NCC2CCCO2)sc2nc(-c3ccccc3)cn12 (stereo not given) 0.33, CCn1c(SCC(=O)Nc2nc3ccc(OC)cc3s2)nnc1-c1ccoc1C -0.00542, COc1ccccc1N1CC(O)=C(c2nc3ccccc3s2)C1=N -0.346, COc1ccccc1N1CCN(Cc2ccc(OC)c3ccccc23)CC1 -0.325, Cc1ccc(C)n1C(Cc1ccccc1)C(=O)O (stereo not given) 1.32

B-score, active:
COc1ncnc2sc3c(c12)CCCC3 5.43, CCOC(=O)c1c(C2CC2)csc1NC(=O)CSCc1c(C)noc1C -3.6, O=C(Oc1ccc(-c2nc(-c3ccccn3)no2)cc1)c1ccccc1 -2.61, COc1ccc(CCNc2ncnc3nc[nH]c23)cc1OC 12.7, CC1Oc2ccccc2N(Cc2cccnc2)C1=O (stereo not given) 6.15, COC(=O)c1sc(NC(=O)c2ccc(OC)cc2OC)nc1C -2.64, Cc1ccc(S(=O)(=O)NC(=O)N2CCCC(C)(C)C2)cc1 -6.08, N#CCCN1CCN(S(=O)(=O)c2ccc(S(=O)(=O)NC3CCCCC3)cc2)CC1 3.08, CCn1cc(C(=O)NCc2ccc(OC)cc2OC)c(=O)c2ccc(C)nc21 5.55, COc1ccc(-c2nc(-c3ccccc3)no2)c(OC)c1 -4.54, c1coc(-c2nc3nc4ccccc4n3nc2-c2ccco2)c1 2.64, Cc1ccc(-n2ncc3c(N4CCN(c5ccc(F)cc5)CC4)ncnc32)c(C)c1 -2.95, COc1ccc(-n2c(Cc3cccn3C)nnc2SCC(=O)Nc2cc(C)cc(C)c2)cc1 11.4, COc1cccc(-c2nnc(NC(=O)c3ccc(S(=O)(=O)N(CC(C)C)CC(C)C)cc3)o2)c1 -2.79, Cc1cc(C(F)(F)F)nn1-c1nc(-c2ccco2)cc(C(F)(F)F)n1 9.17, CCCN1Cc2cccc(C(=O)NCc3ccccc3)c2C1=O 11.5, CCc1ccc2oc(=O)cc(CN3CCCCC3C)c2c1 (stereo not given) 3.81, CCCS(=O)(=O)N1CCC(C(=O)NCCc2ccc(OC)c(OC)c2)CC1 1.44, CCCn1c(=NC(C)=O)c(C(=O)OCC)cc2c(=O)n3ccccc3nc21 4.16, O=C(Nc1nc(-c2ccc3c(c2)OCO3)cs1)c1ccncc1 -3.4
